# Inconclusive results are not listed. Active and inactive are the calls of the source. Calls follow the shape of the dose curve; as a rule, active = well fitted curve in the direction sought with a large enough effect; inconclusive = small, poorly fitted or top-dose-only effect, or another doubt; inactive = no such curve, though single readings can be large; an effect the other way counts as inactive or inconclusive.
# Experiments:
# [1] = molecular target: DNA repair nuclease/redox regulator APEX1 (Homo sapiens) (UniProt P27695); assay: qHTS Validation Assay for Inhibitors of the Human Apurinic/apyrimidinic Endonuclease 1 (APE1) (AID 1705;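 also: TAMRA fluorescence gain over two minutes as APE1 cuts a quenched THF abasic duplex; series mostly up to about 57 µM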)
# In short: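 qHTS, 1536-well. APE1 + cpd 15 min RT → 50 nM TAMRA/BHQ-2 THF-abasic dsDNA substrate → kinetic fluorescence, 3 reads/60 s; delta(read3−read1) = reaction progress. No-enzyme buffer = negative control.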
# [2] = Counterscreen for APE1 Inhibitors: Fluorescent Dye Displacement Validation Assay (AID 1707)
# In short: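 Thiazole Orange displacement from dsDNA: 250 nM ThO with 50 nM TAMRA-labelled abasic-site (tetrahydrofuran) duplex in 50 mM Tris-HCl pH7.5, 50mM NaCl, 2 mM MgCl2, 0.01% Tween-20. Loss of endpoint fluorescence (ex 480 nm, em 540 nm) flags DNA binders.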
# [3] = molecular target: Endonuclease 4 (Escherichia coli (strain K12)) (UniProt P0A6C1); assay: Counterscreen for APE1 Inhibitors: qHTS Validation Assay for Inhibitors of Endonuclease IV (AID 1708)
# In short: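 2 nM enzyme was preincubated with compounds for 15 min at room temperature in 50 mM Tris-HCl pH 7.5, 50 mM NaCl, 2 mM MgCl2, 1 mM DTT, 0.01% Tween-20. 50 nM THF-abasic TAMRA/BHQ-2 duplex substrate started the reaction.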
# [4] = qHTS for differential inhibitors of proliferation of Plasmodium falciparum line 7G8 (AID 1815);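 also: parasite growth measured after three days of incubation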
# [5] = qHTS for differential inhibitors of proliferation of Plasmodium falciparum line GB4 (AID 1816);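 also: parasite growth measured after 72 h incubation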
# [6] = qHTS for differential inhibitors of proliferation of Plasmodium falciparum line 3D7 (AID 1876);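 also: parasite growth measured after three days of culture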
# [7] = molecular target: Alpha-galactosidase A (Homo sapiens) (UniProt P06280); assay: Counterscreen for Glucocerebrosidase Inhibitors: qHTS Assay for Human alpha-Galactosidase at pH 4.5 (AID 992)
# In short: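 Enzyme at 2 nM final was combined with compound (0.7 nM to 77 uM) and 80 uM 4-methylumbelliferyl alpha-D-galactopyranoside in 50 mM citric acid, 0.005% Tween-20, pH 4.5. After 20 min at room temperature, fluorescence was read (Ex 365/Em 440 nm); AC50 came from Hill fits.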
# [8] = molecular target: alpha-glucosidase (Oryza sativa, rice) (UniProt Q653V4); assay: Counterscreen for Glucocerebrosidase Inhibitors: qHTS Assay for Rice alpha-Glucosidase at pH 5.0 (AID 997)
# In short: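 Rice alpha-glucosidase (4 nM final) with 400 uM 4-methylumbelliferyl-alpha-D-glucopyranoside in citrate buffer pH 5.0, 20 min at room temperature, stopped at pH 10; fluorescence 365/440 nm, compounds 0.7 nM–77 uM, AC50 from Hill fits.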
# [9] = Cell Viability - LYMP1-002 - Assay at 24 hr (AID 993)
# In short: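 qHTS, LYMP1-002 lymphoblastoid, 24 h cpd, 37 C, CellTiter-Glo ATP luminescence; AC50 via Hill eq.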
# [10] = Cell Viability - LYMP1-002 - Assay at 40 hr (AID 994); also: nearly all actives have a fitted effect of over 60% in size
# In short: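 Viability in the human lymphoblastoid line was measured as intracellular ATP via CellTiter-Glo after 40 hr compound exposure. Tetraoctylammonium bromide served as positive control.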
# DNA repair nuclease/redox regulator APEX1 (Homo sapiens), sequence (P27695 whole entry, looked up): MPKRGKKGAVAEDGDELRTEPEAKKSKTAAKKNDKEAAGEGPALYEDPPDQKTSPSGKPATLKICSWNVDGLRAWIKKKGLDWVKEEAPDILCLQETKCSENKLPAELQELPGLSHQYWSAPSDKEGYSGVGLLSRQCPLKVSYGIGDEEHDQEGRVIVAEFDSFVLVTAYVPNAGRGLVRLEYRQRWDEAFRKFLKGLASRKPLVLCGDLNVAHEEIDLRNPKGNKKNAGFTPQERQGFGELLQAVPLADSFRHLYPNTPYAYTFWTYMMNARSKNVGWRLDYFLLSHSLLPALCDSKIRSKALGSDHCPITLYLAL
# Alpha-galactosidase A (Homo sapiens), sequence (P06280 whole entry, looked up): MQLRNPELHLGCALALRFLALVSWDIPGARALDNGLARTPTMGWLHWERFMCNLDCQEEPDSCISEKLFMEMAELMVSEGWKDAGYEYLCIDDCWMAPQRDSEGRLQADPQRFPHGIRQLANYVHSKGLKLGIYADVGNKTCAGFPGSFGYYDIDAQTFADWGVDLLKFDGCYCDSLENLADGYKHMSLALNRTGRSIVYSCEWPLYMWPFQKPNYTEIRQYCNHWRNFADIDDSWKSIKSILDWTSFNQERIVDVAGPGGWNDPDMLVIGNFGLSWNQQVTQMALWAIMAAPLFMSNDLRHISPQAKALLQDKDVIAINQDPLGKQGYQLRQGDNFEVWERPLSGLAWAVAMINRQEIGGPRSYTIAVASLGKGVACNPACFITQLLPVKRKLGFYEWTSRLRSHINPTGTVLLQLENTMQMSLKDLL
smiles,measurement,setting,value
N=c1ccn2c(n1)O[C@H]1[C@@H](O)[C@@H](CO)O[C@H]12,outcome,[1],inactive
same,outcome,[2],inactive
same,outcome,[3],inactive
same,outcome,[4],inactive
same,outcome,[5],inactive
same,outcome,[6],inactive
COc1ccc2c(c1OC)C(=O)OC2[C@H]1c2c(cc3c(c2OC)OCO3)CCN1C (stereo partly specified),outcome,[7],inactive
same,outcome,[8],inactive
CN(C)CC[C@H](c1ccc(Cl)cc1)c1ccccn1,outcome,[8],inactive
Cc1cc(O)c2c(c1)C(=O)c1cccc(O)c1C2=O,outcome,[9],inactive
same,outcome,[10],inactive
